Source: PubChem (National Center for Advancing Translational Sciences (NCATS))
D2 ag-1: D2 dopamine receptor (human) agonism. P14416. HEK293 T-REx D2 cells, calcium flux agonist mode. activation, % at 2 µM. hit rate 0.53% among 340,000. AID 485358;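 active means activation over 3 SD above normal in the single-dose calcium agonist read, cut at about 30% in these data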; further: 0% is about no effect
Target sequence (P14416 whole entry, looked up): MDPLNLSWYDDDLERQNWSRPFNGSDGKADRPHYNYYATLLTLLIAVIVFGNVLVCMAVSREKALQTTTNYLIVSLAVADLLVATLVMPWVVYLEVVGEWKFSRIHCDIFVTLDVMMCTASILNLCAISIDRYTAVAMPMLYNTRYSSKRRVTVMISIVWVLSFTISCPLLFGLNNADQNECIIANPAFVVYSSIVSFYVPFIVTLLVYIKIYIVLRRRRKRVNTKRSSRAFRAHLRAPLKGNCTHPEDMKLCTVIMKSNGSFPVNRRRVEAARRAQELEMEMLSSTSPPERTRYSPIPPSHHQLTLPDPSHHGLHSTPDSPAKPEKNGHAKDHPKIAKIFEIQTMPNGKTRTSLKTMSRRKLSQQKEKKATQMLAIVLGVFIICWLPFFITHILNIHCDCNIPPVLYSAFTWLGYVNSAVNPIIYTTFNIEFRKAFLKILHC
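Agonism is scored from calcium flux in a force-coupled, inducible HEK293 cell line expressing D2, read kinetically for 180 s after compound addition against dopamine controls.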
D2 PAM-1: positively modulates the human D2 dopamine receptor allosterically | HEK293 T-REx D2, calcium flux, EC20 dopamine potentiation | potentiation, % at 10 µM | hit rate 0.34% among 340,000 | AID 485347;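 active means potentiation over 3 SD above the plate norm, cut at about 30% in these data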; further: 0% is about no effect
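Calcium flux readout, no-wash dye, 1 read/s. Inducible HEK293 Trex D2 line, overnight 30 C. Compound alone 180 s (agonist flags), then EC20 dopamine, another 180 s to score potentiation.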
D2 ag-2: agonists of human D2 dopamine receptor (beta-arrestin); P14416; DiscoveRx PathHunter D2 beta-arrestin, luminescence, 90 min; 100% = 57 uM dopamine signal; activation, % (test concentration not listed); hit rate 0.084% among 360,000; AID 624465; in the data active means activation above about 40%
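DiscoveRx PathHunter D2 beta-arrestin cells (2,100/well) attached overnight, then compound-stimulated 90 min at 37 C in HBSS/10 mM HEPES/0.1% Tween-20 buffer; beta-galactosidase complementation read by luminescence after 1 h at ambient temperature. Dopamine 57 uM final (EC100) as control.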
D2 antag: D2 dopamine receptor (human) antagonism; P14416; HEK293 TREx D2 cells, calcium flux, dopamine EC80; inhibition, % at 10 µM; hit rate 2% among 340,000; AID 485344; in the data active means inhibition above about 30%; inactive means below that, where a call was filed; further: 0% is about no effect
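In this primary screen, negative modulation is detected by tracking calcium flux after an EC80 dopamine challenge in inducible HEK293 T-REx D2 cells preexposed to test compound for 180 s.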
D2 PAM-2: positive allosteric modulators of human D2 dopamine receptor. P14416. DiscoveRx D2 beta-arrestin cells, luminescence, 90 min; 100% = 57 uM dopamine signal. potentiation, % (concentration not given with the values). hit rate 0.23% among 360,000; in the data active means potentiation above about 50%
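PathHunter beta-arrestin assay in DiscoveRx D2 cells. Compounds were added with an EC20 of dopamine (50 nM final) for 90 min at 37 deg C. Luminescence was read 1 h after detection reagent, with 57 uM dopamine as the EC100 control.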
Active calls of the source: *; . = no result shown; ! = not confirmed by another sample. Hits are enriched below; roughly 2.4% of the tested compounds scored in any of these assays.

SMILES | D2 ag-1 | D2 PAM-1 | D2 ag-2 | D2 antag | D2 PAM-2
CCNC(=O)c1ccccc1SCc1ccccc1 | -1 | 10 | 3 | 14 | 0
Cc1ccc(Nc2cc(-c3ccccc3)nc3ncnn23)cc1 | 0 | -1 | -3 | 33* | -8
COc1cc(CN2CCN(C(=O)CC(C)C)CC2)cc(OC)c1OC | 0 | 2 | 1 | -1 | 3
CN1CCN(C(=O)Cn2c(-c3cccs3)cc3cc(Cl)ccc32)CC1 | -1 | 9 | . | . | .
CCc1nnc2c3ccccc3nc(N3CCN(c4cc(C)ccc4C)CC3)n12 | -1 | -1 | . | . | .
O=C(Nc1cccc([N+](=O)[O-])c1)C1CC(=O)N(C2CCCCC2)C1 (configuration not stated) | -1 | -18 | -3 | 31* | -24
COc1ccc(C(=O)c2cn(Cc3ccccc3F)c3cc4c(cc3c2=O)OCCO4)cc1OC | -1 | -9 | . | . | .
CCCc1cc(=O)oc2cc(C)c3c(-c4ccccc4)coc3c12 | 2 | -5 | . | . | .
Cc1ccc(C)c(CNC(=O)c2ccc3c(c2)nc2n3CCCCC2)c1 | -1 | -6 | . | . | .
COc1ccc(NS(=O)(=O)c2ccc(N/N=C(\C)c3ccncc3)c([N+](=O)[O-])c2)cc1 | 0 | 3 | 0 | 79* | 15
O=C(CCc1ccccc1)NNC(=S)NCc1ccc(Cl)cc1 | 1 | 8 | 0 | -2 | -7
COc1ccc(S(N)(=O)=O)cc1C(=O)NCCCN1CCN(c2ccc(C)cc2)CC1 | 1 | -19 | -2 | 49* | -46
O=C(Nc1sc2c(c1C(=O)O)CCC2)c1ccco1 | 0 | 5 | 1 | 4 | -1
CCOC(=O)c1sc2nc(C)nc(SCC(=O)NC3CCS(=O)(=O)C3)c2c1C (configuration not stated) | -1 | 42* | 3 | -17 | -8
Cc1cc(O)c2c(c1)C(=O)[C@@]13Oc4c5c(c(O)c6c(O)cc(C)cc46)C(=O)C[C@H](O)[C@H]5[C@@H]1[C@@H](O)CC(=O)C3=C2O | . | . | 11 | . | 66*
Cc1ccc(S(=O)(=O)CCN2CCN(c3ccccc3)CC2)cc1 | 9 | -16 | 0 | 30* | -12
CC(Oc1ccc(F)cc1)C(=O)Nc1cc(S(=O)(=O)N2CCCCC2)ccc1N1CCOCC1 (configuration not stated) | 0 | 2 | 0 | 37* | 3
N#C/C(=C/c1ccc(N2CCOCC2)o1)C(=O)Nc1ccccc1 | 40* | 8 | 0 | 9 | -8
CCCCN(CC)CCNC(=O)Cn1c(=O)c2cccn2c2cccnc21 | 1 | 2 | . | . | .
CCOC(=O)N1CCN(S(=O)(=O)c2c(C)cc(C)cc2C)CC1 | 0 | 3 | 1 | 54* | -8
O=C(CCc1nc2cccnc2n1Cc1cccs1)Nc1cccc(Cl)c1 | 0 | -10 | . | . | .
COc1cccc(CNC(=O)COCc2cc(-c3ccc4c(c3)OCO4)on2)c1 | -1 | -9 | . | . | .
COc1ccccc1N1CCN(c2ccc(=O)n(CC(=O)Nc3cc(F)ccc3C)n2)CC1 | -1 | -2 | . | . | .
O=C(NCc1cccnc1)c1ccc(COc2ccccc2Br)cc1 | -2 | -22 | 5 | 53* | -11
Cc1cc2ncn(/N=C/c3ccc([N+](=O)[O-])s3)c2cc1C | 3 | 13 | 13 | 1 | 71*
SMILES | D2 ag-1 | D2 PAM-1 | D2 ag-2 | D2 antag | D2 PAM-2
O=C(CCNS(=O)(=O)c1ccccc1C(F)(F)F)N1CCN(C(c2ccccc2)c2ccccc2)CC1 | 0 | 0 | 0 | -15 | -12
O=C(Nc1cccc(C(F)(F)F)c1)c1cc2c(s1)-c1ccccc1OC2 | 0 | -16 | -2 | 40* | -13
CCOC(=O)C1CCN(C/C=C/c2ccccc2[N+](=O)[O-])CC1 | -1 | -12 | 1 | 48* | -13
COc1ccc(OC)c(NC(=O)CSc2nncc(=O)n2N)c1 | 1 | -15 | -4 | 36* | -9
COc1cccc(NC(=O)C(C)n2c(=O)cc(C(F)(F)F)c3c(C)nn(C)c32)c1 (configuration not stated) | 0 | -14 | . | . | .
COc1cccc(/C=N/NC(=O)CCc2c(C)n[nH]c2C)c1 | 0 | 9 | 1 | -14 | -9
O=C(Cn1c(=O)n(Cc2nc(-c3ccccc3)no2)c(=O)c2cc3c(cc21)OCO3)Nc1cccc(C(F)(F)F)c1 | 1 | 7 | . | . | .
